Assay results as given in PubChem BioAssay AID1159580 (chemical genetic matrix, 2015).
Where “and” joins values, the source holds several entries; their conditions need not be identical. Equal values may be shown once. Hit rate of the full screen: of about 5,500 compounds, about 2,000 (36%) were called active. About 18% were inconclusive and are not listed. Rule as the data show it: active = normalized growth mostly below about 0.91 (no sharp cut-off); inconclusive = no clear call, values can overlap the other calls; inactive = mostly above about 0.92. Some of the results follow.

Experiment: chemical genetic growth profiling, strain panel (AID 1159580);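 also: tested at 20 µM; growth read once vehicle control cultures reached saturation at 30 °C; 1 = growth at the plate median or of vehicle wells; lower values mean less growth of the strain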
Settings: S. cerevisiae deletion strains, growth OD

Measured: normalized growth

CNC(C)[C@H](O)c1ccccc1 (stereo partly drawn)
inactive: locus YAL013W, strain DEP1, hits give low values 1 | locus YAL021C, strain ccr4, hits give low values 1.03 | locus YAL026C, strain drs2, hits give low values 1.01 | locus YAL030W, strain snc1, hits give low values 1.01 | locus YBL061C, strain skt5, hits give low values 1.02 | locus YBR009C, strain hhf1, hits give low values 0.977 | locus YBR021W, strain FUR4, hits give low values 1.07 | locus YBR023C, strain chs3, hits give low values 1.01 | locus YBR171W, strain sec66, hits give low values 0.993 | locus YBR229C, strain ROT2, hits give low values 1.01 | locus YBR231C, strain swc5, hits give low values 1.01 | locus YBR279W, strain paf1, hits give low values 1 | locus YCL011C, strain gbp2, hits give low values 1.01 | locus YCL016C, strain dcc1, hits give low values 1.04 | locus YCL029C, strain bik1, hits give low values 1 | locus YCL061C, strain MRC1, hits give low values 0.995 | locus YCL069W, strain vba3, hits give low values 0.986 | locus YCR088W, strain abp1, hits give low values 0.989 | locus YDL005C, strain med2, hits give low values 0.999 | locus YDL035C, strain GPR1, hits give low values 1.05 | locus YDL040C, strain nat1, hits give low values 1 | locus YDL074C, strain BRE1, hits give low values 1.02 | locus YDL101C, strain DUN1, hits give low values 1.01 | locus YDL134C, strain PPH21, hits give low values 1.04 | locus YDL185W, strain tfp1, hits give low values 0.991 | locus YDL192W, strain arf1, hits give low values 0.998 | locus YDR001C, strain nth1, hits give low values 0.996 | locus YDR069C, strain doa4, hits give low values 1.02 | locus YDR101C, strain arx1, hits give low values 1.02 | locus YDR137W, strain rgp1, hits give low values 1 | locus YDR159W, strain sac3, hits give low values 0.995 | locus YDR162C, strain NBP2, hits give low values 1.02 | locus YDR195W, strain ref2 1.01 | locus YDR297W, strain sur2, hits give low values 1.01 | locus YDR318W, strain mcm21, hits give low values 1 | locus YDR334W, strain swr1, hits give low values 0.983 | locus YDR335W, strain msn5, hits give low values 1.03 | locus YDR388W, hits give low values 0.995 | locus YDR392W, strain spt3, hits give low values 1.05 | locus YDR502C, strain sam2, hits give low values 0.997 | locus YEL003W, strain gim4, hits give low values 0.992 | locus YEL037C, strain rad23, hits give low values 0.986 | locus YEL061C, strain CIN8 (second series), hits give low values 0.993 | locus YEL061C, strain CIN8, hits give low values 1.02 | locus YER015W, strain faa2, hits give low values 1.01 | locus YER016W, strain bim1, hits give low values 1.03 | locus YER110C, hits give low values 0.986 | locus YER111C, strain swi4, hits give low values 1 | locus YER155C, strain BEM2 (second series), hits give low values 1.02 | locus YER155C, strain BEM2, hits give low values 1.01 | locus YER167W, strain BCK2, hits give low values 1.02 | locus YFR010W, strain ubp6, hits give low values 0.96 | locus YGL078C, strain dbp3, hits give low values 0.994 | locus YGL086W, strain mad1, hits give low values 1.01 | locus YGL167C, strain pmr1, hits give low values 1.01 | locus YGL173C, strain kem1, hits give low values 1.01 | locus YGL227W, strain vid30, hits give low values 0.994 | locus YGL240W, strain doc1, hits give low values 0.993 | locus YGL248W, strain PDE1, hits give low values 1.02 | locus YGL253W, strain hxk2, hits give low values 1.01 | locus YGR078C, strain PAC10, hits give low values 1.02 | locus YGR135W, strain pre9, hits give low values 0.986 | locus YGR229C, strain SMI1, hits give low values 1.02 | locus YGR252W, strain gcn5, hits give low values 0.98 | locus YHR013C, strain ard1, hits give low values 1.04 | locus YHR027C, strain rpn1, hits give low values 0.998 | locus YHR030C, strain SLT2, hits give low values 1.02 and 1.05 | locus YHR079C, strain IRE1 (second series), hits give low values 1 | locus YHR079C, strain IRE1, hits give low values 1.03 | locus YHR094C, strain hxt1, hits give low values 0.989 | locus YHR129C, strain ARP1, hits give low values 1.01 | locus YHR142W, strain chs7, hits give low values 1 | locus YHR200W, strain rpn10, hits give low values 0.999 | locus YIL066C, strain RNR3, hits give low values 1.03 | locus YIL073C, strain SPO22, hits give low values 0.991 | locus YIL125W, strain kgd1, hits give low values 1 | locus YIR030C, strain dcg1, hits give low values 1 | locus YJL092W, strain hpr5, hits give low values 1 | locus YJL095W, strain BCK1 (second series), hits give low values 1.01 | locus YJL095W, strain BCK1, hits give low values 1.01 and 1.06 | locus YJL115W, strain asf1, hits give low values 0.993 | locus YJL129C, strain trk1, hits give low values 1.01 | locus YJL134W, strain LCB3, hits give low values 1 | locus YJL154C, strain vps35, hits give low values 0.986 | locus YJL164C, strain tpk1, hits give low values 1.01 | locus YJL166W, strain qcr8, hits give low values 1.01 | locus YJL168C, strain set2, hits give low values 0.991 | locus YJL187C, strain SWE1 (second series), hits give low values 1.01 | locus YJL187C, strain SWE1, hits give low values 1.02 | locus YJR043C, strain POL32, hits give low values 1.04 | locus YJR066W, strain TOR1, hits give low values 0.972 | locus YKL009W, strain mrt4, hits give low values 0.992 | locus YKL068W, hits give low values 0.995 | locus YKL085W, strain MDH1 (second series), hits give low values 1.03 | locus YKL085W, strain MDH1, hits give low values 1.03 | locus YKL160W, strain elf1, hits give low values 1.05 | locus YKL190W, strain CNB1, hits give low values 1.01 | locus YKR001C, strain vps1, hits give low values 0.997 | locus YKR026C, strain gcn3, hits give low values 0.995 | locus YKR091W, strain srl3, hits give low values 1 | locus YLL001W, strain dnm1, hits give low values 1.02 | locus YLL026W, hits give low values 1.02 | locus YLL041C, strain sdh2, hits give low values 0.996 | locus YLR027C, strain aat2, hits give low values 1.02 | locus YLR039C, strain RIC1, hits give low values 0.978 | locus YLR058C, strain SHM2, hits give low values 1.01 | locus YLR102C, strain apc9, hits give low values 0.986 | locus YLR113W, strain HOG1, hits give low values 1.08 | locus YLR221C, strain rsa3, hits give low values 0.984 | locus YLR258W, strain gsy2, hits give low values 1.03 | locus YLR262C, strain YPT6 (second series), hits give low values 0.972 | locus YLR262C, strain YPT6, hits give low values 0.983 | locus YLR268W, strain sec22, hits give low values 0.993 | locus YLR320W, strain mms22, hits give low values 0.994 | locus YLR330W, strain CHS5, hits give low values 1.01 | locus YLR342W, strain FKS1 (second series), hits give low values 1.05 | locus YLR342W, strain FKS1, hits give low values 1.02 | locus YLR357W, strain rsc2, hits give low values 0.958 | locus YLR370C, strain arc18, hits give low values 1.03 | locus YLR371W, strain rom2, hits give low values 0.987 | locus YLR384C, strain iki3, hits give low values 0.995 | locus YLR418C, strain cdc73, hits give low values 1.01 | locus YML016C, strain PPZ1, hits give low values 1.01 | locus YML032C, strain rad52, hits give low values 1 | locus YML120C, strain ndi1, hits give low values 0.996 | locus YML124C, strain tub3, hits give low values 0.991 | locus YMR058W, strain fet3, hits give low values 0.999 | locus YMR078C, strain ctf18, hits give low values 0.989 | locus YMR125W, strain sto1, hits give low values 0.955 | locus YMR129W, hits give low values 1.02 | locus YMR205C, strain PFK2, hits give low values 1 | locus YMR223W, strain ubp8, hits give low values 0.998 | locus YMR231W, strain pep5, hits give low values 1 | locus YMR263W, strain SAP30, hits give low values 1.01 | locus YMR307W, strain GAS1, hits give low values 1.17 | locus YNL067W, strain RPL9B, hits give low values 1 | locus YNL071W, strain lat1, hits give low values 0.991 | locus YNL183C, strain NPR1, hits give low values 0.982 | locus YNL209W, strain ssb2, hits give low values 0.999 | locus YNL233W, strain BNI4, hits give low values 1.02 | locus YNL248C, strain rpa49, hits give low values 0.969 | locus YNL250W, strain rad50, hits give low values 0.989 | locus YNL271C, strain bni1, hits give low values 0.982 | locus YNL298W, strain CLA4, hits give low values 1.02 | locus YNL307C, strain MCK1, hits give low values 1 | locus YNL322C, strain KRE1 (second series), hits give low values 1.01 | locus YNL322C, strain KRE1, hits give low values 1.05 | locus YNR049C, strain mso1, hits give low values 0.996 | locus YNR052C, strain pop2, hits give low values 1 | locus YOL006C, strain TOP1, hits give low values 1.16 | locus YOL012C, strain htz1 1.33 | locus YOL147C, strain pex11, hits give low values 0.982 | locus YOR001W, strain rrp6, hits give low values 0.934 | locus YOR061W, strain CKA2, hits give low values 1.02 | locus YOR069W, strain VPS5, hits give low values 1.01 | locus YOR070C, strain gyp1, hits give low values 1.02 | locus YOR080W, strain dia2, hits give low values 1.01 | locus YOR083W, strain WHI5, hits give low values 1.04 | locus YOR106W, strain vam3, hits give low values 1.03 | locus YOR136W, strain idh2, hits give low values 1 | locus YOR144C, strain elg1, hits give low values 0.995 | locus YOR184W, strain ser1, hits give low values 1 | locus YOR231W, strain MKK1, hits give low values 1.06 | locus YOR265W, strain rbl2, hits give low values 1.01 | locus YOR270C, strain vph1, hits give low values 0.952 | locus YOR290C, strain snf2, hits give low values 1.06 | locus YOR316C, strain cot1, hits give low values 0.995 | locus YPL051W, strain arl3, hits give low values 1.03 | locus YPL055C, strain LGE1, hits give low values 1.01 | locus YPL078C, strain atp4, hits give low values 1.03 | locus YPL106C, strain sse1, hits give low values 1.04 | locus YPL240C, strain hsp82, hits give low values 0.992 | locus YPL256C, strain CLN2, hits give low values 1.04 | locus YPR119W, strain clb2, hits give low values 0.991 | locus YPR141C, strain kar3, hits give low values 0.985 | locus YPR163C, strain tif3, hits give low values 0.998 | locus YPR167C, strain met16, hits give low values 0.99 | strain wtn01, hits give low values 1
